# Results published in PubChem BioAssay (NCI).
# The panel holds about 83,000 compounds, 20% with a hit somewhere; the sample as a whole holds those more often.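 The endpoint reported here, percent growth, reads 100 for growth as untreated, 0 for no net growth and -100 for all cells dead.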 A number with no mark means an inactive call. Active and inactive are the calls of the source.
# Test system: NCI-H522 lung
# Assay: NCI-60 one-dose screen, 48 h (100 = growth as untreated, 0 = no growth, -100 = all killed)
# Settings: 10 µM unless noted
# Experimental: Growth inhibition of the NCI-H522 human Non-Small Cell Lung tumor cell line is measured as a screen for anti-cancer activity. Cells are grown in 96 well plates and exposed to the test compound for 48 hours. Compounds are tested at a single concentration, which is 10^-5 M for most compounds. The reported endpoint is percent growth (GI% or GIPRCNT), where numbers from 0 - 100% represent growth inhibition, and numbers from -100% - 0 represent cell death. For example, a value of 40 represents 60% growth inhibition. A value of 0 means no net growth occurred over the course of the experiment. A value of -40 indicates 40% of cells at the beginning of the experiment died by the end of the experiment. A value of -100 means all cells are dead at the end of the experiment.
# NCI-60 Human Tumor Cell Lines Screen was performed using the standard one-dose NCI protocol, which is described in more detail at https://dtp.cancer.gov/discovery_development/nci-60/default.htm.
# Compounds with GIPRCNT values below 10 were considered active. Activity score was based on GIPRCNT using the following formula: […]
# Score is 0 for GIPRCNT values of 100 or above, 50 for GIPRCNT values of 0, and 100 for GIPRCNT values of -100.
row,SMILES,growth
1,C=C1C(=O)O[C@H]2[C@H]1CC/C(C=Nc1c(N)cc(F)cc1Br)=C\CC[C@@]1(C)O[C@@H]21,53.8%
2,NS(=O)(=O)c1ccc(C2C3=C(CCCC3=O)OC3=C2C(=O)c2ccccc2C3=O)cc1 (stereo not given),-73.7% (active)
3,S=c1ssnc1-c1cc2ccccc2o1,79.2%
4,Cc1cc2ccccc2c[n+]1CC(=O)c1ccc(-c2ccccc2)cc1,26.8%
5,O=C(CCCCCCCCC(=O)Nc1cccc(C2=NCCN2)c1)Nc1cccc(C2=NCCN2)c1,70.3%
6,CC1CCCN(CCCCCOc2ccc3oc4ccccc4c(=O)c3c2)C1 (stereo not given),67.4%
7,Nc1c(C(=O)Nc2cccc3ccccc23)sc2nc3c(cc12)COCC3,26.4%
8,O=c1c2ccccc2n(CC(O)CN2CCCC2)c2c(Br)cccc12 (stereo not given),101%
9,COc1cc(/C=C/C(=O)c2ccc(NC(=O)CSc3nnc(-c4cc(OC)c(OC)c(OC)c4)n3-c3ccccc3)cc2)cc(OC)c1OC,-4.14% (active)
10,COc1cc(/C=N/Nc2nc(-c3ccc(F)cc3)c(C#N)c(N3CCOCC3)n2)ccc1O,99.3%
11,COc1ccc(-c2nc(C#N)c(NCC(c3ccco3)N3CCCC3)o2)cc1 (stereo not given),30.6%
12,O=C(Nc1nccs1)c1noc2ccccc12,86.6%
13,CCCCn1c(=O)c(/C=C/C(=O)/C=C/c2cc3ccccc3n(CCCC)c2=O)cc2ccccc21,5.74% (active)
14,COC(=O)c1ccc2c(c1)n(Cc1ccc3ccccc3c1)c[n+]2Cc1ccc2ccccc2c1,26.3%
15,Cc1ccc(SC2c3ccc(C)cc3Oc3nc(N)c(C#N)c(N)c32)cc1 (stereo not given),-53.4% (active)
16,Cc1cnc(SCc2ccc(Cl)cc2Cl)nc1Nc1ccc(Cl)c(Cl)c1,66.7%
17,COc1ccc(-c2nnc(N3CCN(C(=O)CN4CCN(c5ccc(OC)cc5)CC4)CC3)nc2-c2ccc(OC)cc2)cc1,-84.5% (active)
18,C=C(C)[C@@H]1CC[C@]2(C(=O)OCCCC[P+](c3ccccc3)(c3ccccc3)c3ccccc3)CC[C@]3(C)[C@H](CC[C@@H]4[C@@]5(C)CC[C@H](OC(=O)C(Cl)Cl)C(C)(C)[C@@H]5CC[C@]43C)[C@@H]12,-38.3% (active)
19,COc1ccc(-c2cc(-c3nnc(SCC(=O)Nc4ccc(C(C)=O)cc4)o3)c3ccccc3n2)cc1,-28.7% (active)
20,O=C1NN(c2ccccc2)C(c2ccc(Cl)cc2)N2CCC[C@H]12 (stereo not given in full),106%

row,SMILES,growth
1,CCOC(=O)c1c(C(F)(F)F)n([O-])c2ccc(Cl)cc2[n+]1=O,-59.4% (active)
2,N#C/C(=C/c1ccc(O)c([N+](=O)[O-])c1)c1nc(-c2ccc([N+](=O)[O-])cc2)cs1,11.2%
3,N#Cc1ccc(Oc2ccc3ccc(=O)oc3c2)cc1,105%
4,NS(=O)(=O)c1ccc(-n2nc(-c3ccccc3)ccc2=O)cc1,89.9%
5,Nc1n[nH]c2cccc(C#Cc3cccc(NC(=O)c4cc(N5CCOCC5)cc(C(F)(F)F)c4)c3)c12,53.2%
6,CCCCCCN1C(=O)CN=C1Nc1ccc2cc3ccc(NC4=NCC(=O)N4CCCCCC)cc3nc2c1,-9.83% (active)
7,CCOC(=O)C1CCN(S(=O)(=O)/N=C2/NC(=O)NC2=C(Cl)Cl)CC1,-69.4% (active)
8,COc1ccc(-c2nc(C#N)c(NCC(c3ccc(Cl)cc3)N3CCCCC3)o2)cc1 (stereo not given),84.6%
9,C=C1C(=O)O[C@H]2[C@H]1CCC(/C=N/c1ncc(Br)cc1N)=C\CC[C@@]1(C)O[C@@H]21,-51.7% (active)
10,C=C1C(=O)O[C@H]2[C@H]1CC/C(COC(=O)n1ccnc1)=C\CC[C@@]1(C)O[C@@H]21,31.9%
11,C=C1C(=O)O[C@H]2[C@H]1CC/C(COC(=O)CCCCC(=O)OC/C1=C/CC[C@@]3(C)O[C@H]3[C@H]3OC(=O)C(=C)[C@@H]3CC1)=C\CC[C@@]1(C)O[C@@H]21,-36.9% (active)
12,COc1cc(/C=C/C(=O)/C=C/c2cc3ccc(Cl)cc3[nH]c2=O)ccc1O,66.4%
13,CS(=O)(=O)O[C@@H]1C(=O)N(c2cc3c4ccccc4ccc3c3ccccc23)[C@H]1c1ccc(F)cn1,-19.9% (active)
14,CC(=O)Nc1nc2c(c(N)c1C#N)C(c1cccc(Cl)c1)C1=C(CCCC1=O)N2c1sc2c(c1C#N)CCCC2 (stereo not given),21.3%
15,C#Cc1ccccc1NC(=O)c1sc2nc3c(cc2c1N)CCCCC3,71.5%
16,CC1(C)[C@@H](O)CC[C@]2(C)[C@H]3CC[C@@H]4[C@H]5[C@H](c6cn(-c7ccccc7)nn6)CC[C@]5(CO)CC[C@@]4(C)[C@]3(C)CC[C@@H]12,69.4%
17,C=C(C)[C@@H]1CC[C@]2(C(=O)N=C=S)CC[C@]3(C)[C@H](CC[C@@H]4[C@@]5(C)CCC(=O)C(C)(C)[C@@H]5CC[C@]43C)[C@@H]12,15.3%
18,COc1cc(-c2cn(-c3ccc(Cl)c(Cl)c3)c(=O)[nH]2)cc(OC)c1OC,74.5%
19,O=C1Nc2ccc(Cl)cc2/C1=N/c1nc(-c2ccc(F)cc2)cs1,20.7%
20,COc1ccc(/C=C/C(=O)/C=C(/C=C/c2ccc(OC)c(OC)c2)OB(F)F)cc1OC,-32.4% (active)
